Experimental data published in paper PMC5700166.

Key:
Assay in all cases: protein-binding microarray (PBM); PBM: ~300 nM protein, 6 mM HEPES pH 7.8, 80 mM KCl, 0.5 mM EDTA, 0.5 mM EGTA, 6% glycerol, 35 ng/ul poly-dIdC, 1% milk, 1 h, room temperature; Ap Aiptasia and Nv Nematostella (sea anemones) / Co Capsaspora / Aq Amphimedon (sponge) / Dm Drosophila / Hu human; RHD is the Rel homology domain; high values mean tight binding
Conditions in all cases: dsDNA, one strand shown
GST-Ap-NF-kB RHD = target: T1, GST-Ap-NF-kB RHD (Exaiptasia pallida (Aiptasia), UniProt A0A913YAJ5 2-422)
T1 sequence: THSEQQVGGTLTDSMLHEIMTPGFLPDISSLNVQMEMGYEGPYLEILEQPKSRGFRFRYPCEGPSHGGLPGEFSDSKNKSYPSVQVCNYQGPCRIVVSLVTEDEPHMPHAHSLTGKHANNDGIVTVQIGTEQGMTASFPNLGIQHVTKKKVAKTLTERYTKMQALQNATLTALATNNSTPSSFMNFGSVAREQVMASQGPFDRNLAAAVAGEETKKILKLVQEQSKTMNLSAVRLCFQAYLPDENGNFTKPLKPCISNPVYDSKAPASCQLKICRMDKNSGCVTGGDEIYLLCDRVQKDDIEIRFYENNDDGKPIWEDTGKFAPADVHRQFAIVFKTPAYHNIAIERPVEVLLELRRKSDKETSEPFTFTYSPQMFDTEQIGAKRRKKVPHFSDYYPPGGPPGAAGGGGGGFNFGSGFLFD

[1] = target: T2, GST-Nv-NF-kB (Cys allele) (Nematostella vectensis, UniProt E5G601 2-411)
T2 sequence: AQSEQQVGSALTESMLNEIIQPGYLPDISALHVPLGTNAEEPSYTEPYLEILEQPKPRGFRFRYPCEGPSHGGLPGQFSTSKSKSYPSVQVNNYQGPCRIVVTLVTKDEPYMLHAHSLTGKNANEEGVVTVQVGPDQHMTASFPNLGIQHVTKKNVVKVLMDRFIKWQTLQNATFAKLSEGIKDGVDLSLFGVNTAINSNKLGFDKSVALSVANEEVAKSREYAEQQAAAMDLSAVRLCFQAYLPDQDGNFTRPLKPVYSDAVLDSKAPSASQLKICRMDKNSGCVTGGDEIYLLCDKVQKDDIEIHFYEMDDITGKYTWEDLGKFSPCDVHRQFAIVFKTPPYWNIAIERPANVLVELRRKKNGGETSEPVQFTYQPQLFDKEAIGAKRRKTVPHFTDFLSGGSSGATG

GST-Co-NF-kB = target: T3, GST-Co-NF-kB (Capsaspora owczarzaki, UniProt F1ARL5 200-546)
T3 sequence: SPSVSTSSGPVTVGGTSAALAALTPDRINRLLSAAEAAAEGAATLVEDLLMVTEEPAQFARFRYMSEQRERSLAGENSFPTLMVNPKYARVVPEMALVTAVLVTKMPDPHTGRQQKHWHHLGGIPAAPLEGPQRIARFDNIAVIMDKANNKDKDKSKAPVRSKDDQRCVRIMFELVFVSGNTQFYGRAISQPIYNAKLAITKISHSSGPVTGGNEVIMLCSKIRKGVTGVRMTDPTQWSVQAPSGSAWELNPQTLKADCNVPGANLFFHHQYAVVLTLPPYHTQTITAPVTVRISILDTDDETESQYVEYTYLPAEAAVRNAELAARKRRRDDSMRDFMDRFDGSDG

GST-Aq-NF-kB = target: T4, GST-Aq-NF-kB (Amphimedon queenslandica, UniProt A9Y5G7 2-389)
T4 sequence: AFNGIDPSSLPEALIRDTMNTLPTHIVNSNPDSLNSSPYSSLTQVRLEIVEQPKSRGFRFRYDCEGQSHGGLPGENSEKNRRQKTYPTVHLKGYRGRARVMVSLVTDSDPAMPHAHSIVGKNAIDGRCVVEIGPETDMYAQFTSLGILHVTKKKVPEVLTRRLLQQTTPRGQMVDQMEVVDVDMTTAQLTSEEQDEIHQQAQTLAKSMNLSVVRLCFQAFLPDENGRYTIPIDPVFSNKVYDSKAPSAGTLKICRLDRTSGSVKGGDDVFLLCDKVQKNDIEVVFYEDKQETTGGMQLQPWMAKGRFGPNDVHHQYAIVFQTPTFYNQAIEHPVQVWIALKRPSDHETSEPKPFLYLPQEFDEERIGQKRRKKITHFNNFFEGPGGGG

GST-Dm-Relish = target: T5, GST-Dm-Relish (Drosophila melanogaster, UniProt Q94527 99-473)
T5 sequence: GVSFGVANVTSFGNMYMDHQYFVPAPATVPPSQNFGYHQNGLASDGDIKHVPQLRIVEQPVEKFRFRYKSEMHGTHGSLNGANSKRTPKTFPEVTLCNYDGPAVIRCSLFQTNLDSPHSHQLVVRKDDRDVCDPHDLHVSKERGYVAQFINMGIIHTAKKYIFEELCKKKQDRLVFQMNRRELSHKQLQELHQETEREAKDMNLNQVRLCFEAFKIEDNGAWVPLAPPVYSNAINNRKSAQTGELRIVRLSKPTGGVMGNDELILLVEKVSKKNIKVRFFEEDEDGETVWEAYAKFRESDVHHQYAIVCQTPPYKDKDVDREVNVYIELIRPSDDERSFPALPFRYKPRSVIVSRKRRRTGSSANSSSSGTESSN

| Sequence | binding signal (GST-Ap-NF-kB RHD) [z-score] | binding signal [1] [z-score] | binding signal (GST-Co-NF-kB) [z-score] | binding signal (GST-Aq-NF-kB) [z-score] | binding signal (GST-Dm-Relish) [z-score] |
| --- | --- | --- | --- | --- | --- |
| CCGATTAACATCATGGTGGGAAATGATGTTAATCGGGTCTTGATTCGCTTGACGCTGCTG | 1.25 | 2.69 | 2.94 | 1.9 | – |
| CCGATTAACATCACCCAGTTCCCTGATGTTAATCGGGTCTTGATTCGCTTGACGCTGCTG | 1.22 | 1.21 | 1.44 | 1.7 | – |
| CCGATTAACATCAATTTACCCACTGATGTTAATCGGGTCTTGATTCGCTTGACGCTGCTG | 1.67 | 1.68 | 2.34 | 1.45 | – |
| CCGATTAACATCAACTTTCCCAGTGATGTTAATCGGGTCTTGATTCGCTTGACGCTGCTG | 1.05 | 2 | 3.84 | 3.06 | – |
| CCGATTAACATCACTCCCTAAAATGATGTTAATCGGGTCTTGATTCGCTTGACGCTGCTG | 1.35 | 2.35 | 1.22 | 3.48 | – |
| CCGATTAACATCAACTGGGAAAATGATGTTAATCGGGTCTTGATTCGCTTGACGCTGCTG | 1.66 | 3.04 | 3.52 | 1.65 | – |
| CCGATTAACATCAATCGGGAAATTGATGTTAATCGGGTCTTGATTCGCTTGACGCTGCTG | 1.3 | 3.45 | 2.19 | 2.1 | – |
| CCGATTAACATCAAATGTGGGAATGATGTTAATCGGGTCTTGATTCGCTTGACGCTGCTG | 1.11 | 1.53 | 3.07 | 2.21 | – |
| CCGATTAACATCAGGGAAAGGTATGATGTTAATCGGGTCTTGATTCGCTTGACGCTGCTG | 2.16 | 3.44 | 2.67 | 3.59 | – |
| CCGATTAACATCAGACATTCCCATGATGTTAATCGGGTCTTGATTCGCTTGACGCTGCTG | 1.46 | 2.27 | 1.37 | 2.26 | – |
| CCGATTAACATCAGAGTTTCCCATGATGTTAATCGGGTCTTGATTCGCTTGACGCTGCTG | 3.08 | 3.42 | 3.76 | 3.07 | – |
| CCGATTAACATCATGTTGGGAAATGATGTTAATCGGGTCTTGATTCGCTTGACGCTGCTG | 1.02 | 2.29 | 2.51 | 1.2 | – |
| CCGATTAACATCAATTCCCGTACTGATGTTAATCGGGTCTTGATTCGCTTGACGCTGCTG | 1.81 | 2.92 | 2.55 | 2.81 | – |
| CCGATTAACATCAAATCGGGAAATGATGTTAATCGGGTCTTGATTCGCTTGACGCTGCTG | 1.42 | 3.49 | 2 | 1.61 | – |
| CCGATTAACATCAGGGAAAAGGATGATGTTAATCGGGTCTTGATTCGCTTGACGCTGCTG | 1.79 | 3.4 | 2.73 | 2.41 | – |
| CCGATTAACATCATGATGGGAAATGATGTTAATCGGGTCTTGATTCGCTTGACGCTGCTG | 1.17 | 2.84 | 1.71 | 1.64 | – |

| Sequence | binding signal (GST-Ap-NF-kB RHD) [z-score] | binding signal [1] [z-score] | binding signal (GST-Co-NF-kB) [z-score] | binding signal (GST-Aq-NF-kB) [z-score] | binding signal (GST-Dm-Relish) [z-score] |
| --- | --- | --- | --- | --- | --- |
| CCGATTAACATCAACATGGGAATTGATGTTAATCGGGTCTTGATTCGCTTGACGCTGCTG | 1.01 | 2.42 | 1.5 | 1.89 | – |
| CCGATTAACATCAGGGACAAAAATGATGTTAATCGGGTCTTGATTCGCTTGACGCTGCTG | 2 | 3.15 | 2.39 | 2.39 | – |
| CCGATTAACATCAGGGAATCAGATGATGTTAATCGGGTCTTGATTCGCTTGACGCTGCTG | 1.26 | 1.61 | 1.68 | 1.84 | – |
| CCGATTAACATCAGGGAAAAGAATGATGTTAATCGGGTCTTGATTCGCTTGACGCTGCTG | 2.43 | 4.22 | 2.97 | 3.22 | – |
| CCGATTAACATCATGGAGGGAGGTGATGTTAATCGGGTCTTGATTCGCTTGACGCTGCTG | 1.29 | 1.62 | 1.14 | 1.34 | – |
| CCGATTAACATCACCTCTTTCCCTGATGTTAATCGGGTCTTGATTCGCTTGACGCTGCTG | 2.58 | 2.64 | 3.61 | 2.52 | – |
| CCGATTAACATCACCCGTTTCCCTGATGTTAATCGGGTCTTGATTCGCTTGACGCTGCTG | 2.8 | 3.24 | 3.33 | 3.03 | 1.19 |
| CCGATTAACATCAGGCACTCCCCTGATGTTAATCGGGTCTTGATTCGCTTGACGCTGCTG | 4.75 | 3.18 | 2.45 | 4.71 | 3.63 |
| CCGATTAACATCAAGGAATACCCTGATGTTAATCGGGTCTTGATTCGCTTGACGCTGCTG | 4.85 | 5.51 | 1.33 | 5.58 | 7.24 |
| CCGATTAACATCAAAATCTTCCCTGATGTTAATCGGGTCTTGATTCGCTTGACGCTGCTG | 5.74 | 5.94 | 4.16 | 5.28 | 1.48 |
| CCGATTAACATCAAAAATTGCCCTGATGTTAATCGGGTCTTGATTCGCTTGACGCTGCTG | 1.25 | 1.84 | 1.78 | 2.99 | 1.5 |
| CCGATTAACATCAGGGGGACAAATGATGTTAATCGGGTCTTGATTCGCTTGACGCTGCTG | 4.37 | 4.84 | 7.51 | 4.19 | 2.64 |
| CCGATTAACATCAAGAGTTTCCCTGATGTTAATCGGGTCTTGATTCGCTTGACGCTGCTG | 4.29 | 5.34 | 3.98 | 5.12 | 2.43 |
| CCGATTAACATCAGGGGGTTACATGATGTTAATCGGGTCTTGATTCGCTTGACGCTGCTG | 6.46 | 4.25 | 3.27 | 4.89 | 6.42 |
| CCGATTAACATCAAACCCCCCCATGATGTTAATCGGGTCTTGATTCGCTTGACGCTGCTG | 6.35 | 4.78 | 5.7 | 5.02 | 6.81 |
